Reference: the supplement of paper PMC10849652
Targets with a hit are over-represented here; the source holds about 7,900 in all. About 0.6% of all pairs of compound and target were hits.

Experiments:
Assay in all cases: log2 fold change, soluble protein after heating vs DMSO (PISA); higher = thermal stabilisation; K562 cells, 10 uM, 30 min; active = over 0.2 and 3.5 SD of the protein, either way, in both replicates (recomputed)
IRAK-1-4 Inhibitor I = compound: C1COCCN1CCN2C3=CC=CC=C3N=C2NC(=O)C4=CC(=CC=C4)[N+](=O)[O-] [IRAK-1-4 Inhibitor I]
In short: (§1)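 Values are thermal stability changes relative to control samples and are taken from duplicates. They are stated as log2 fold changes. Before quantification by TMTpro 16plex LC-MS/MS with equalised channel sums, K562 cells at 2×10^6 cells/mL were treated with 10 μM compound for 30 min, heated in aliquots for 3 min across 48°C-58°C, pooled, extracted in PBS with 0.5% NP-40 at 4°C, and centrifuged at 21,000xg for 90 min to give the soluble supernatant.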

ibrutinib = compound: C=CC(=O)N1CCC[C@@H](n2nc(-c3ccc(Oc4ccccc4)cc3)c3c(N)ncnc32)C1 [ibrutinib]
In short: as §1

[1] = compound: CC(=O)c1cnc2ccc(-c3cc(Cl)c(O)c(Cl)c3)nc2c1N[C@H]1CC[C@H](CN(C)C)CC1
In short: as §1

ralimetinib = compound: CC(C)(C)Cn1c(N)nc2ccc(-c3[nH]c(C(C)(C)C)nc3-c3ccc(F)cc3)nc21 [ralimetinib]
In short: as §1

[2] = compound: CC(C)(O)CC(=O)NCCn1ccc2ncnc(Nc3ccc(Oc4cccc(C(F)(F)F)c4)c(Cl)c3)c21
In short: as §1

[3] = compound: CC(C)C1=C2N=C(C=C(N2N=C1)NCC3=CC=CC=C3)NCCCCCCN
In short: as §1

[4] = compound: CC(C)C[C@@H](C=O)NC(=O)[C@H](CC(C)C)NC(=O)[C@H](CC(C)C)NC(=O)OCc1ccccc1
In short: as §1

pinometostat = compound: CC(C)N(C[C@H]1O[C@@H](n2cnc3c(N)ncnc32)[C@H](O)[C@@H]1O)[C@H]1C[C@@H](CCc2nc3cc(C(C)(C)C)ccc3[nH]2)C1 [pinometostat]
In short: as §1

[5] = compound: CC1=C(C(CC(=O)N1)C2=CC=C(C=C2)C(F)(F)F)C(=O)NC3=C(C=C4C(=C3)C=NN4)F
In short: as §1

[6] = compound: CC1=C(C2=C(C=C1)C(=O)C3=CC=CC=C3N2CCCN)C
In short: as §1

[7] = compound: CC1=C(C=C(C=C1)NC(=O)C2=CC(=CC=C2)C(C)(C)C#N)NC3=CC4=C(C=C3)N=CN(C4=O)C
In short: as §1

[8] = compound: CC1=C(C=C(C=C1)NC(=O)C2=CC(=CC=C2)N(C)C)NC(=O)C3=CC=C(C=C3)O
In short: as §1

[9] = compound: CC1=CC=C(C=C1)SC2=C3C=C(SC3=CN=C2)C(=O)N
In short: as §1

[10] = compound: CC1=NC(=CC=C1)C2=C(N=C(N2)C(C)(C)C)C3=CC4=NC=CN=C4C=C3
In short: as §1

Nexturastat A = compound: CCCCN(Cc1ccc(C(=O)NO)cc1)C(=O)Nc1ccccc1 [Nexturastat A]
In short: as §1

vemurafenib = compound: CCCS(=O)(=O)Nc1ccc(F)c(C(=O)c2c[nH]c3ncc(-c4ccc(Cl)cc4)cc23)c1F [vemurafenib]
In short: as §1

[11] = compound: CCCS(=O)(=O)Nc1ccc(F)c(C(=O)c2c[nH]c3ncc(Cl)cc23)c1F
In short: as §1

[12] = compound: CCCc1cc(C)[nH]c(=O)c1CNC(=O)c1cc(-c2ccnc(N3CCN(C)CC3)c2)cc2c1cnn2C(C)C
In short: as §1

givinostat = compound: CCN(CC)Cc1ccc2cc(COC(=O)Nc3ccc(C(=O)NO)cc3)ccc2c1 [givinostat]
In short: as §1

barasertib = compound: CCN(CCCOc1ccc2c(Nc3cc(CC(=O)Nc4cccc(F)c4)[nH]n3)ncnc2c1)CCOP(=O)(O)O [barasertib]
In short: as §1

Measured: log2 fold change

VTA1 (UniProt Q9NP79)
Sequence of UniProt Q9NP79 (Q9NP79 whole entry, looked up): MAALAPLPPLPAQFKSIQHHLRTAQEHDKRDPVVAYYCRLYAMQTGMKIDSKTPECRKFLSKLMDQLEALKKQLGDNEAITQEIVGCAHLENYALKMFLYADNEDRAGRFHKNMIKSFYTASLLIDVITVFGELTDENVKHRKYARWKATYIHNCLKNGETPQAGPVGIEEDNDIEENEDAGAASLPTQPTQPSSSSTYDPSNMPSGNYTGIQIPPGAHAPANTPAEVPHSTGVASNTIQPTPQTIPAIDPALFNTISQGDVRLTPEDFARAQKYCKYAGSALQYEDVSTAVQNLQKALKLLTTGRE
inactive: IRAK-1-4 Inhibitor I -0.02 | ibrutinib -0.001 | [1] -0.013 | ralimetinib -0.009 | [2] -0.074 | [3] -0.12 | [4] -0.007 | pinometostat -0.041 | [5] 0.012 | [6] 0.068 | [7] 0.011 | [8] -0.019 | [9] 0.044 | [10] 0.034 | Nexturastat A -0.041 | vemurafenib 0.042 | [11] 0.082 | [12] -0.065 | givinostat -0.005 | barasertib 0.041

VRK1 (UniProt Q99986)
inactive: IRAK-1-4 Inhibitor I -0.041 | ibrutinib 0.032 | [1] 0.338 | ralimetinib -0.033 | [2] -0.32 | [3] -0.013 | [4] 0.055 | pinometostat -0.008 | [5] -0.027 | [7] -0.089 | [8] -0.121 | [9] 0.096 | [10] 0.063 | Nexturastat A -0.085 | vemurafenib 0.122 | [11] 0.072 | [12] 0.108 | givinostat 0.046 | barasertib 0.075
active: [6] 0.433

TMEM63B (UniProt Q5T3F8)
Sequence of UniProt Q5T3F8 (Q5T3F8 whole entry, looked up): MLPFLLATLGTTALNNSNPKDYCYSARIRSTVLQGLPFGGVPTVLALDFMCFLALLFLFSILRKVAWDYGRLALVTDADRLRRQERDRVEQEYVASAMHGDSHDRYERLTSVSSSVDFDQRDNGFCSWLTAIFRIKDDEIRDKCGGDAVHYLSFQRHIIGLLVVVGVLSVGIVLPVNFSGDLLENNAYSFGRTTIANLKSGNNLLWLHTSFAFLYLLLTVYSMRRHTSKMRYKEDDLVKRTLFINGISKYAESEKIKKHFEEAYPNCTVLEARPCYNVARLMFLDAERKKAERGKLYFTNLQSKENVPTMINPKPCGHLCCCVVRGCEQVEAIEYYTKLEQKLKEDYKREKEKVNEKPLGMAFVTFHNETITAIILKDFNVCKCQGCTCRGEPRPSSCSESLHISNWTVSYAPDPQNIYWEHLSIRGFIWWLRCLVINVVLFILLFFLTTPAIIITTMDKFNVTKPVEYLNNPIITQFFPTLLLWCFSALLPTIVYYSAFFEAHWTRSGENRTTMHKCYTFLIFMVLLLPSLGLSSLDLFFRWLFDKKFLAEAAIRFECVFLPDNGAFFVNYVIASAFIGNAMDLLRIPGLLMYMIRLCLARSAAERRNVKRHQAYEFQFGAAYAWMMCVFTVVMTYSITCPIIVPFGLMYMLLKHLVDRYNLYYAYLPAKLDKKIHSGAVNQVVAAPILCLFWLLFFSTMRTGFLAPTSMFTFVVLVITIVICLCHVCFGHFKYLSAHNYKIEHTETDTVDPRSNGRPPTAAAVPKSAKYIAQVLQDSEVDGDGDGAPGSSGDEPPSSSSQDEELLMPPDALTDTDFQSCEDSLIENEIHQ
inactive: IRAK-1-4 Inhibitor I -0.01 | ibrutinib -0.055 | [1] -0.002 | ralimetinib -0.034 | [2] 0.011 | [3] -0.157 | [4] -0.01 | pinometostat 0.041 | [5] 0.027 | [6] 0.054 | [7] 0.095 | [8] 0.014 | [9] 0.006 | [10] 0.004 | Nexturastat A 0.051 | vemurafenib 0.009 | [11] -0.011 | [12] -0.044 | givinostat 0.014 | barasertib -0.038

USP48 isoform 8 (UniProt Q86UV5)
inactive: IRAK-1-4 Inhibitor I -0.09 | ibrutinib -0.071 | [1] -0.014 | ralimetinib 0.046 | [2] -0.207 | [3] -0.278 | [4] 0.052 | pinometostat 0.008 | [5] 0.003 | [6] -0.101 | [7] 0.128 | [8] -0.094 | [9] -0.054 | [10] 0.119 | Nexturastat A -0.006 | vemurafenib 0.162 | [11] 0.142 | [12] 0.103 | givinostat 0.144 | barasertib 0.14

UBE2Q1 (UniProt Q7Z7E8)
Sequence of UniProt Q7Z7E8 (Q7Z7E8 whole entry, looked up): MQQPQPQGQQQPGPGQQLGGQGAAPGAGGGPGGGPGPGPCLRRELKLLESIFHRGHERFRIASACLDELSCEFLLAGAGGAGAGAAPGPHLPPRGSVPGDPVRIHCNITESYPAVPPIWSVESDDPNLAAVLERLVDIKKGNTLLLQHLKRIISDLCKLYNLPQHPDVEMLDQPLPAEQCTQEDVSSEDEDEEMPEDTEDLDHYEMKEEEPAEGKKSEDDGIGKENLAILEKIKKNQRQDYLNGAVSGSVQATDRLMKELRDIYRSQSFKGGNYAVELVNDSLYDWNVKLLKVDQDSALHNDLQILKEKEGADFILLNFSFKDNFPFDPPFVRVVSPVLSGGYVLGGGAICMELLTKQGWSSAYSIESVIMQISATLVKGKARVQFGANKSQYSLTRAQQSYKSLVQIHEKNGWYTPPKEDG
inactive: IRAK-1-4 Inhibitor I 0.024 | ibrutinib -0.012 | [1] 0.029 | ralimetinib -0.015 | [2] -0.062 | [3] -0.192 | [4] -0.11 | pinometostat 0.005 | [5] -0.01 | [6] -0.006 | [7] 0.093 | [8] -0.041 | [9] -0.003 | [10] -0.037 | Nexturastat A 0.008 | vemurafenib 0.011 | [11] 0.114 | [12] -0.031 | givinostat 0.022 | barasertib 0.068

TSG101 (UniProt Q99816)
Sequence of UniProt Q99816 (Q99816 whole entry, looked up): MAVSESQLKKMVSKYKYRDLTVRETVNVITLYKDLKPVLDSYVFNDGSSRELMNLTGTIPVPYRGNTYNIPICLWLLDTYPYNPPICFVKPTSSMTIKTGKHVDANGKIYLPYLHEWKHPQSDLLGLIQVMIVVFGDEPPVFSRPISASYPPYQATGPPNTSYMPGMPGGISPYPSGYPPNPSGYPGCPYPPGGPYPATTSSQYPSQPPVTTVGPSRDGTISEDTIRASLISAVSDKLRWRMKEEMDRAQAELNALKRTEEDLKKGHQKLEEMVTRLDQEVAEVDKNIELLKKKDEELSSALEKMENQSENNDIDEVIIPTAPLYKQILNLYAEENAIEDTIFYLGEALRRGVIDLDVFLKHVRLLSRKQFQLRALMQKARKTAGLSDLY
inactive: IRAK-1-4 Inhibitor I 0.05 | ibrutinib 0.004 | [1] -0.017 | ralimetinib -0.005 | [2] -0.025 | [3] -0.146 | [4] 0.031 | pinometostat -0.003 | [5] 0.001 | [6] -0.012 | [7] 0 | [8] -0.011 | [9] -0.001 | [10] 0.025 | Nexturastat A -0.017 | vemurafenib 0.021 | [11] 0.024 | [12] -0.057 | givinostat 0.035 | barasertib 0.046

TNPO1 (UniProt Q92973)
Sequence of UniProt Q92973 (Q92973 whole entry, looked up): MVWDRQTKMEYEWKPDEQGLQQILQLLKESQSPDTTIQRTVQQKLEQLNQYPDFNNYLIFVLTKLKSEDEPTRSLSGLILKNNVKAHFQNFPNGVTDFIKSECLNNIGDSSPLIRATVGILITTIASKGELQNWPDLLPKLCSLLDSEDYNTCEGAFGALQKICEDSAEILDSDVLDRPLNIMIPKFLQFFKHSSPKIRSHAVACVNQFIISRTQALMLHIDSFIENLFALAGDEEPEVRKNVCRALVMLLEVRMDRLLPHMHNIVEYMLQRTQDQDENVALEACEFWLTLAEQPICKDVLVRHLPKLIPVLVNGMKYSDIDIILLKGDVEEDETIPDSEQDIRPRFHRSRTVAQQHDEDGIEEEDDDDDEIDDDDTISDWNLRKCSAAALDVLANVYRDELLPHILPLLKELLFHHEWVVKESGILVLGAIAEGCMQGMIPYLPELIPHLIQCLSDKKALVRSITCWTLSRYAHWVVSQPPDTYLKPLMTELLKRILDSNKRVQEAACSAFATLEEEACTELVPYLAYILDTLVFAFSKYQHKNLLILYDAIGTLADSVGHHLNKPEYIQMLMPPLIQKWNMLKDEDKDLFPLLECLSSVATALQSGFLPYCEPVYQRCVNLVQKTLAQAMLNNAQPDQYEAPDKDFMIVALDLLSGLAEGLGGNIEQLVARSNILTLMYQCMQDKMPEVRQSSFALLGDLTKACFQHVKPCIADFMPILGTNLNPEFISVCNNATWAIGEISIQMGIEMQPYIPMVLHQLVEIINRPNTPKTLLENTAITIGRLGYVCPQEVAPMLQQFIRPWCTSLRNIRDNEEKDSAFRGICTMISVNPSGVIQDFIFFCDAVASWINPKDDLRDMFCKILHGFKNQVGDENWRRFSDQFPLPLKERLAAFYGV
active: [6] -0.231
inactive: IRAK-1-4 Inhibitor I 0.01 | ibrutinib 0.001 | [1] 0.043 | ralimetinib -0.01 | [2] -0.029 | [3] -0.193 | [4] -0.011 | pinometostat -0.006 | [5] 0.032 | [7] 0.041 | [8] 0 | [9] 0.037 | [10] 0 | Nexturastat A -0.017 | vemurafenib 0.015 | [11] 0.064 | [12] -0.009 | givinostat 0.015 | barasertib -0.005

TSFM (UniProt P43897)
Sequence of UniProt P43897 (P43897 whole entry, looked up): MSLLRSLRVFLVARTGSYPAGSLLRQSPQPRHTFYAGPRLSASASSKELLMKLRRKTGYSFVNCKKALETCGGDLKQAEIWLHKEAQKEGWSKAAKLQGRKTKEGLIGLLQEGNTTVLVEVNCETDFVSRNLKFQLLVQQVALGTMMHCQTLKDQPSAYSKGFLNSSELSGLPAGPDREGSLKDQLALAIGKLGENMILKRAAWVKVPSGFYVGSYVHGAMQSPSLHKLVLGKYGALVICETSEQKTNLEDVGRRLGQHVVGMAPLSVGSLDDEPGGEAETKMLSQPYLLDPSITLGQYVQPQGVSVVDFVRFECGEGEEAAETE
inactive: IRAK-1-4 Inhibitor I -0.065 | ibrutinib -0.134 | [1] -0.067 | ralimetinib 0.011 | [2] -0.254 | [3] 0.069 | [4] -0.058 | pinometostat -0.08 | [5] -0.066 | [6] 0.258 | [7] 0.253 | [8] -0.167 | [9] 0.021 | [10] 0.11 | Nexturastat A -0.057 | vemurafenib 0.08 | [11] 0.034 | [12] 0.181 | givinostat 0.041 | barasertib 0.075

TNFAIP8 isoform 4 (UniProt O95379)
Sequence of UniProt O95379 (O95379 whole entry, looked up): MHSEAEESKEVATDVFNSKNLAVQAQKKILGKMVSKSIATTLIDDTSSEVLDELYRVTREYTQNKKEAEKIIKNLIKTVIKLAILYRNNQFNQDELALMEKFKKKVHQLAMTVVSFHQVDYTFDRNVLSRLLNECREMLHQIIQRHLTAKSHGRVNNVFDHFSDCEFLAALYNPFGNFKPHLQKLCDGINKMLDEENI
inactive: IRAK-1-4 Inhibitor I -0.018 | ibrutinib -0.036 | [1] -0.036 | ralimetinib 0 | [2] -0.037 | [3] -0.075 | [4] -0.047 | pinometostat -0.065 | [5] -0.001 | [6] -0.037 | [7] -0.019 | [8] -0.013 | [9] -0.021 | [10] 0.051 | Nexturastat A -0.102 | vemurafenib 0.014 | [11] -0.102 | [12] -0.052 | givinostat 0.003 | barasertib 0.065

UFM1 (UniProt P61960)
Sequence of UniProt P61960 (P61960 whole entry, looked up): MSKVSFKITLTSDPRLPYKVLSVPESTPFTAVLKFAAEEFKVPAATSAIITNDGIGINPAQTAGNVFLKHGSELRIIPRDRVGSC
inactive: IRAK-1-4 Inhibitor I 0.219 | ibrutinib 0.026 | [1] 0.003 | ralimetinib 0 | [2] -0.117 | [3] 0.06 | [4] 0.055 | pinometostat 0.013 | [5] -0.057 | [6] 0.133 | [7] 0.031 | [8] -0.046 | [9] 0.06 | [10] 0.183 | Nexturastat A -0.04 | vemurafenib 0.07 | [11] 0.041 | [12] -0.083 | givinostat 0.087 | barasertib -0.014

XPO5 (UniProt Q9HAV4)
Sequence of UniProt Q9HAV4 (Q9HAV4 whole entry, looked up): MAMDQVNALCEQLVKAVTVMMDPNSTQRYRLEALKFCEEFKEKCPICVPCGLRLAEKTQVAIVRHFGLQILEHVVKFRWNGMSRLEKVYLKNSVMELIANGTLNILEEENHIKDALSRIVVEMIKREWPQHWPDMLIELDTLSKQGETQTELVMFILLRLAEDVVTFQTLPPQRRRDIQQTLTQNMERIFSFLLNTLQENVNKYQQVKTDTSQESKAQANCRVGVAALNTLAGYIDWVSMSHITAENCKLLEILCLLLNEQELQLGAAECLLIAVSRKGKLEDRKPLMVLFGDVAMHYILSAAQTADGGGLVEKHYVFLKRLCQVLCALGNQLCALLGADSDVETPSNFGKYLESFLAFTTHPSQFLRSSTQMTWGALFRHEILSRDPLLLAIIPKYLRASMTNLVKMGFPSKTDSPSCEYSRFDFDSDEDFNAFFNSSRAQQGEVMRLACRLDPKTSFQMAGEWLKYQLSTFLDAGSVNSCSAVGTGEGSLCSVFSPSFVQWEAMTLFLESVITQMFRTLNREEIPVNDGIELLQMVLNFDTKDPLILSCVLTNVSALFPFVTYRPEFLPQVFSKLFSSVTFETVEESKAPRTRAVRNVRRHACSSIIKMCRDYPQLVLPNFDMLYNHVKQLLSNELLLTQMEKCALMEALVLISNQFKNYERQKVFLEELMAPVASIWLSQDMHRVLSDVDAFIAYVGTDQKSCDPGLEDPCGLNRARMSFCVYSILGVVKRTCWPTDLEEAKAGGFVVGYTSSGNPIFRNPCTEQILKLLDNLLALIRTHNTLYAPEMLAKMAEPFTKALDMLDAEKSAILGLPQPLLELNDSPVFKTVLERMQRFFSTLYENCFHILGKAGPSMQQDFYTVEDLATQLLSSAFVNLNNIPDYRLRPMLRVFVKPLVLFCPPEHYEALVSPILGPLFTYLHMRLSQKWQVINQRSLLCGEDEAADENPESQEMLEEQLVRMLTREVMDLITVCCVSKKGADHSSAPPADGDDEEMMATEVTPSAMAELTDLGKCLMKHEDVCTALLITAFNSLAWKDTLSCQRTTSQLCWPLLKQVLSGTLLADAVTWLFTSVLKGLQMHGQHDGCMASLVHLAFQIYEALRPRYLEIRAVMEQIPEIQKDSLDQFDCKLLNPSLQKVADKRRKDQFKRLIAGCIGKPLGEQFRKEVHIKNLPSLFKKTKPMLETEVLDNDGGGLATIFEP
inactive: IRAK-1-4 Inhibitor I -0.004 | ibrutinib -0.027 | [1] 0.032 | ralimetinib 0.001 | [2] -0.141 | [3] -0.21 | [4] -0.021 | pinometostat -0.01 | [5] 0 | [7] 0.031 | [8] -0.039 | [9] 0.054 | [10] 0.031 | Nexturastat A -0.053 | vemurafenib 0.013 | [11] 0.056 | [12] 0.014 | givinostat -0.029 | barasertib 0.029
active: [6] -0.204

WASHC5 (UniProt Q12768)
inactive: IRAK-1-4 Inhibitor I -0.042 | ibrutinib 0.007 | [1] -0.024 | ralimetinib 0.072 | [2] -0.116 | [4] 0.003 | pinometostat 0.067 | [5] -0.049 | [6] -0.014 | [7] -0.011 | [8] -0.011 | [9] 0 | [10] -0.006 | Nexturastat A 0.052 | vemurafenib 0.004 | [11] 0.004 | [12] 0.065 | givinostat 0.085 | barasertib 0.077
active: [3] -0.277

UCHL5 isoform 3 (UniProt Q9Y5K5)
Sequence of UniProt Q9Y5K5 (Q9Y5K5 whole entry, looked up): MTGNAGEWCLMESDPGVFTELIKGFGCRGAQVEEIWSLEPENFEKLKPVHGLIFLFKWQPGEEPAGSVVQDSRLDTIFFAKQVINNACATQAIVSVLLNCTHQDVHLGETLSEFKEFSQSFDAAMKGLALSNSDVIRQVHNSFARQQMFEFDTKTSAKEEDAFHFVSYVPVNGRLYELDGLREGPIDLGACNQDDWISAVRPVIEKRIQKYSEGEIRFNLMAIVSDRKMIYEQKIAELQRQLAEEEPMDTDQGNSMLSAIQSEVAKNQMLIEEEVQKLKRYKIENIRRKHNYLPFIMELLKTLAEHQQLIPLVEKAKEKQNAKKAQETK
inactive: IRAK-1-4 Inhibitor I -0.012 | ibrutinib -0.222 | [1] -0.021 | ralimetinib 0.006 | [2] -0.357 | [3] -0.143 | [4] 0.077 | pinometostat -0.044 | [5] 0.068 | [6] 0.028 | [7] -0.09 | [8] -0.145 | [9] 0.048 | [10] -0.213 | Nexturastat A 0.07 | vemurafenib -0.02 | [11] 0.243 | [12] 0.047 | givinostat 0.056 | barasertib 0.048

VPS33A (UniProt Q96AX1)
active: [3] -0.299
inactive: IRAK-1-4 Inhibitor I -0.017 | ibrutinib -0.021 | [1] -0.001 | ralimetinib 0.048 | [2] -0.065 | [4] 0.054 | pinometostat 0.099 | [5] 0.035 | [6] 0.005 | [7] -0.013 | [8] -0.074 | [9] -0.016 | [10] -0.021 | Nexturastat A -0.024 | vemurafenib 0.003 | [11] 0.036 | [12] 0.04 | givinostat 0.058 | barasertib 0.068

WARS2 (UniProt Q9UGM6)
inactive: IRAK-1-4 Inhibitor I -0.016 | ibrutinib -0.075 | [1] -0.031 | ralimetinib -0.017 | [2] -0.144 | [3] -0.204 | [4] 0.016 | pinometostat -0.053 | [5] -0.026 | [6] -0.004 | [7] -0.03 | [8] 0.032 | [9] 0.018 | [10] 0.074 | Nexturastat A -0.128 | vemurafenib 0.048 | [11] 0.136 | [12] 0.042 | givinostat -0.026 | barasertib 0.012

TMEM177 (UniProt Q53S58)
inactive: IRAK-1-4 Inhibitor I 0.06 | ibrutinib 0.079 | [1] 0.007 | ralimetinib -0.068 | [2] -0.023 | [3] -0.131 | [4] 0.045 | pinometostat -0.02 | [5] -0.007 | [6] 0.028 | [7] 0.043 | [8] 0.045 | [9] -0.008 | [10] 0.048 | Nexturastat A -0.092 | vemurafenib 0.05 | [11] 0.05 | [12] -0.038 | givinostat 0.005 | barasertib -0.019
